# About 5,800 (36%) of roughly 16,000 compounds were called active. Inconclusive results (about 23%) are left out. This is one part of the list. Unmarked numbers belong to inactive results. Calls follow the shape of the dose curve; as a rule, active = well fitted curve in the direction sought with a large enough effect; inconclusive = small, poorly fitted or top-dose-only effect, or effect the other way; inactive = no such curve, though single readings can be large or run the other way.
# Target: Cytochrome P450 2C19 (Homo sapiens) (UniProt P33261)
# Sequence (P33261 whole entry, looked up): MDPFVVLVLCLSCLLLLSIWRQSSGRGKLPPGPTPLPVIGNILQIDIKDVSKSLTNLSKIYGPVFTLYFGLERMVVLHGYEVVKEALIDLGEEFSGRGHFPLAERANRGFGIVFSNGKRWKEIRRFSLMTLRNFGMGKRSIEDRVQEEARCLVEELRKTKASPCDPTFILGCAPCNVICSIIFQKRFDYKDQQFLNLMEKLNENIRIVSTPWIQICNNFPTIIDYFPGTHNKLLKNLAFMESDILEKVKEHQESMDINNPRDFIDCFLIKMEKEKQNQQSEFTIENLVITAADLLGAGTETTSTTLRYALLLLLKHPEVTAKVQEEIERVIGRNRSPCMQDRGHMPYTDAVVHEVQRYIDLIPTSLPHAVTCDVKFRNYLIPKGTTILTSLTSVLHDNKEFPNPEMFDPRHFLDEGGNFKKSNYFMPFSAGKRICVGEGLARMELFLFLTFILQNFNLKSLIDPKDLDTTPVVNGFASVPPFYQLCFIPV
# Assay: Cytochrome panel assay with activity outcomes
# Conditions: recombinant CYP, pro-luciferin dealkylation, luminescence, p450-cyp2c19; series mostly up to 57.1 µM; activity, negative = inhibition: at the top concentration
# % is scaled to controls: 0 for no effect and ±100 for the full control effect.
Compound,"activity, negative = inhibition",AC50
CN1c2ccccc2C(C)(C)C12C=Nc1c(cc(N3CCOCC3)c3ccccc13)O2 (stereo not given),,3.55 µM (active)
CN1CCCC2(CCN(S(=O)(=O)c3ccccc3)CC2)C1,1.18%,
CCCCN(CC)S(=O)(=O)c1ccc(C(=O)Nc2nnc(CSC)o2)cc1,-8.71%,
CC1(C)S[C@@H]2[C@H](NC(=O)[C@@H](N)c3ccccc3)C(=O)N2[C@H]1C(=O)O[C@H]1OC(=O)c2ccccc21,-21% [at 25.6 µM],
Cn1cnc2c(NC3CCCC3)ncnc21,-28%,
COc1cccc2c1OC1(C)CC2/C(=C(\C)O)C(=O)N1 (stereo not given),-10.3%,
Cc1ccc(/C=C/C(=O)N2CC(C)CC(C)C2)o1 (stereo not given),,11.2 µM (active)
COCC(=O)N1CCC2(CCCN(Cc3ccccc3)C2)CC1,22.8%,
CCOc1cc(/C=N/n2cnnc2)c(Br)cc1O,,10 µM (active)
CN1CCN(Cc2nc3cccc4c3c([n+]2[O-])-c2ccccc2-4)CC1,-13.4% [at 11.4 µM],
C[C@H](Oc1ccccc1)C(=O)N[C@@H]1C(=O)N2[C@@H]1SC(C)(C)[C@@H]2C(=O)O,28.6% [at 25.6 µM],
c1nc(NCCN2CCOCC2)c2cc(-c3ccoc3)ccc2n1,6.18%,
CCn1c(SCc2ccc(C(=O)Nc3nccs3)cc2)nnc1-c1ccc(NC(C)=O)cc1,,5.01 µM (active)
CC1=C(C(=O)N2CCCCCC2)C2(CCC(C)CC2)OC1=O (stereo not given),,10 µM (active)
COc1ccc(S(=O)(=O)Nc2cccc(Cl)c2)cc1OC,,0.631 µM (active)
CN(C)c1ncc2nc(-c3cc(F)cc(F)c3)c(=O)n(Cc3ccc(F)cc3)c2n1,36.3%,
CC(=O)Nc1cccc(C(=O)OCc2ccc(C(=O)Oc3ccc(Cl)cc3)cc2)c1,,4.47 µM (active)
Nc1ncnc2c1ncn2[C@H]1O[C@@H](C(=O)OCCO)[C@@H](O)[C@H]1O,4.2% [at 11.4 µM],
O=C(Nc1cccc(Br)c1)/C(=C\c1cccnc1)NC(=O)c1ccco1,-17.1%,
COc1ccc2[nH]cc(CCNc3nc(-c4ccccc4OC)nc4ccccc34)c2c1,,5.01 µM (active)
CN1C(=O)C(CC(N)=O)N(NC(=O)c2ccc(Cl)cc2)C1=S (stereo not given),-1.48%,
CC(C)(C)c1ccc(CN(Cc2ccco2)Cc2nnnn2C2CCCC2)cc1,,2.24 µM (active)
COC(=O)[C@H]1C[C@@H]1[C@H](NC(=O)OCc1ccccc1)c1ccccc1,,3.16 µM (active)
CN(C)S(=O)(=O)c1ccc(NC(=O)COC(=O)c2ccccn2)cc1,-16%,

Compound,"activity, negative = inhibition",AC50
COc1ncc2nc(-c3cccs3)c(=O)n(Cc3ccc(F)cc3)c2n1,-15.9%,
COc1cccc(N2C(=O)C(CC(=O)Nc3ccccc3)N(C3CCCCC3)C2=O)c1 (stereo not given),,4.47 µM (active)
Nc1nc(-c2cccnc2)cc(-c2cc(-c3cccnc3)nc(N)n2)n1,-16.6% [at 11.4 µM],
COc1ccc(C(=O)N2CCC3(CCN(Cc4ccc(C#N)cc4)CC3)CC2)cc1,-41.7%,
O=C(COc1ccc(Br)cc1)Nc1ccc([N+](=O)[O-])cn1,,2.82 µM (active)
CN1CCN(c2ncc3nc(-c4cccc(C#N)c4)c(=O)n(CCC#N)c3n2)CC1,11.8%,
Nc1ccccc1CCCC(=O)O,-13.9% [at 11.4 µM],
COc1cccc(NS(=O)(=O)c2ccc3[nH]cc(C(=O)NCCN4CCOCC4)c(=O)c3c2)c1,,22.4 µM (active)
CCCCN(CC)C(=O)Cc1ccccc1OC,,4.47 µM (active)
FC(F)(F)c1cc(CN2CCCC3(CCNCC3)C2)cc(C(F)(F)F)c1,24.6%,
CN(CCO)c1nc(N)c2c(N)nc3c(c2c1C#N)CC(=O)N3C1CCCC1,-14.8%,
CC(=O)N1CCC2(CCN(Cc3ccncc3)CC2)CC1,2.56%,
CCOC(=O)CCN1C(=O)[C@H]2[C@H]3[C@H](O)[C@H](O)C/C(=N/OC/C=C(\C)CCC=C(C)C)[C@H]3CC[C@@H]2C1=O,12.1% [at 11.4 µM],
COc1cc(Br)cc2cc(C(=O)NCC3CCCO3)c(=O)oc12 (stereo not given),,0.398 µM (active)
COc1ccccc1CCn1c(=O)c(-c2cccc(Cl)c2)nc2cncnc21,,0.251 µM (active)
COC(=O)C(Cc1ccc(OC(=O)c2ccc(Cl)cc2)cc1)N1Cc2ccccc2C1=O (stereo not given),,2.82 µM (active)
Clc1ccc([C@H](Cn2ccnc2)OCc2csc3c(Cl)cccc23)c(Cl)c1,,0.251 µM (active)
COc1ncc2nc(CCc3ccccc3)c(=O)n(C3CC3)c2n1,,15.8 µM (active)
CN(C)Cc1ccccc1-c1nc(NCc2ccccc2)c2ccccc2n1,-36.4%,
Cc1nc(CN2CCCCC2)c(O)c(=O)[nH]1,-22.5% [at 11.4 µM],
O=c1c(-c2cccc(F)c2)nc2cncnc2n1C1CC1,-28.1%,
Cn1c(=O)c2[nH]c(-c3ccccc3)nc2n(C)c1=O,29.4%,
CC(C)C(=O)N[C@H]1CCCN1C(=O)/C=C\c1ccccc1,-19.8% [at 11.4 µM],
FC(F)(F)c1ccccc1-c1cncnc1NCCc1cnc[nH]1,,0.01 µM (active)

Compound,"activity, negative = inhibition",AC50
N#CCCn1c(=O)cnc2cnc(N3CCNCC3)nc21,33.4%,
CC1(C)O[C@@H]2C[C@H]3[C@H]4C[C@H](F)C5=CC(=O)CC[C@]5(C)[C@@H]4[C@H](O)C[C@]3(C)[C@]2(C(=O)CO)O1,18.6% [at 25.6 µM],
CCC(C)OC(=O)C1=C(C)NC(=O)CC1c1ccccc1OC (stereo not given),,2 µM (active)
S=c1[nH]nc(CSCc2ccccc2Cl)n1-c1ccccc1,,0.708 µM (active)
CC(=O)OC1CCC(OC(C)=O)c2c1n([O-])c(C)c(C)[n+]2=O (stereo not given),-13.8%,
Cc1[nH]c2ccccc2c1-c1cc(-c2cc(-c3c(C)[nH]c4ccccc34)on2)no1,0.833% [at 11.4 µM],
COc1ccc(NC(=O)NCc2cccn2C)c(OC)c1,,6.31 µM (active)
CCCNC(=O)CC(NS(=O)(=O)c1ccc(Cl)cc1)c1ccco1 (stereo not given),,1 µM (active)
Cc1ccc(OCCCC(=O)NCc2ccco2)cc1,,10 µM (active)
Cc1ccc(S(=O)(=O)Nc2ccccc2C(=O)c2ccc(C)c(C)c2)cc1,30.1% [at 11.4 µM],
COc1cc([N+](=O)[O-])ccc1NC(=O)CCCOc1cccc(C)c1,,3.98 µM (active)
O=c1ccn(-c2cccc(C(F)(F)F)c2)nc1-c1ccn(-c2ccccc2F)n1,,17.8 µM (active)
COc1cccc(Cn2c(=O)c(CCc3ccccc3)nc3cnc(OC)nc32)c1,,15.8 µM (active)
COc1ccc(NC(=O)CC2C(=O)N(c3cccc(OC)c3)C(=O)N2C2CCCCC2)cc1 (stereo not given),,8.91 µM (active)
CCn1nc(C)c(NC(=O)/C=C/c2cnn(C)c2C)c1C,0.913%,
Cc1ccccc1-c1cc(NCc2ccccc2)ncn1,,3.16 µM (active)
N#Cc1cccc(-c2nc3cnc(Oc4cccc(Cl)c4)nc3n(C3CC3)c2=O)c1,-30.1%,
O=C(O)CNC(=O)[C@@H](CS)Cc1ccccc1,55.1% [at 25.6 µM],
Cc1cc(C(C)(C)C)cc(CNC2CCCCC2)c1O,,0.02 µM (active)
COCCn1c(=O)c(-c2ccc(Cl)cc2)nc2cnc(N(C)C)nc21,6.88%,
NCS(=O)(=O)O,8.81% [at 11.4 µM],
COc1ccc(Cn2c(SCc3ccccc3C)nc3cc(OC)c(OC)cc3c2=N)cc1,,20 µM (active)
CN(CCc1ccc(Cl)c(Cl)c1)C[C@@H](O)COc1ccc(NS(C)(=O)=O)cc1,,2 µM (active)
CCOC(=O)c1c(C)[nH]c(C)c1C(=O)COC(=O)c1ccc(S(=O)(=O)N(CC)CC)cc1,,1.12 µM (active)

Compound,"activity, negative = inhibition",AC50
O=C(Nc1ccccc1Cl)c1ccccc1Cl,,20 µM (active)
Cc1noc(C)c1-c1ccc2ncnc(NC3CCNCC3)c2c1,,15.8 µM (active)
COc1ccc(Cc2c(N)nc(N)nc2N)cc1,5.91%,
O=C(N=NC(=O)c1ccc2c(O)n(C3CCCCC3)c(O)c2c1)c1cccnc1,-21.3%,
Cc1ccc(-n2cc(C(=O)c3ccc4ccccc4c3O)cn2)cc1,-25%,
CCC/C=C(\CCC)C(NC(=O)c1cccs1)c1ccc(C(=O)OC)cc1 (stereo not given),,0.794 µM (active)
Nc1ncnc2c1nc(Br)n2[C@H]1O[C@H]2COP(=O)(O)O[C@H]2[C@@H]1O,-28.5%,
CC[C@@]12CCCN3CCc4c(n(c5ccccc45)C(=O)C1)[C@H]32,-19.6% [at 11.4 µM],
CCN(c1ccccc1)S(=O)(=O)c1ccc(NC(=S)NC(=O)c2cccs2)cc1,,3.98 µM (active)
c1ccc(SCc2nc3ccccc3[nH]2)cc1,,1.41 µM (active)
COCC(=O)N1CCC2(CC1)CN(C(=O)Nc1ccccc1)C2,,5.01 µM (active)
O=C(CS(=O)c1cccc(C(F)(F)F)c1)Nc1ccccc1Cl (stereo not given),,2.82 µM (active)
Cc1cc(C)cc(N(C(=O)Cc2cccs2)C(C(=O)NC2CCCCC2)c2ccccn2)c1 (stereo not given),,15.8 µM (active)
Cc1cccc(N2CCN(c3ccc(NC(=O)/C=C(/C(=O)O)c4ccccc4)cc3)CC2)c1,,4.47 µM (active)
O=C1C=C(NCC2CCCO2)C2(CCCCC2)O1 (stereo not given),-39.1%,
COc1ccccc1-c1cc(-n2ccnc2)ncn1,,2 µM (active)
CC1=NN(c2ccc(F)cc2)C(=O)C1C(c1cccc(O)c1)c1c(C)[nH]n(-c2ccc(F)cc2)c1=O (stereo not given),,17.8 µM (active)
Cc1ccc(CNC(=O)CCc2c(C)nc3ncnn3c2C)cc1,-21.9%,
Cc1cc2c(cc1C)NC1=C(N2)O[C@H](c2c[nH]c3ccc(COc4ccccc4)cc23)C1=O,,0.501 µM (active)
c1ccc(Nc2ncnc3ccc(-c4ccc5c(c4)OCO5)cc23)cc1,-41.2%,
Cc1cc(C)c2[nH]c(=O)c(CN(Cc3ccco3)C(=O)c3cccs3)cc2c1,,1.78 µM (active)
CCOC(=O)c1c(NC(=O)c2ccc(N3CCOCC3)c([N+](=O)[O-])c2)sc(C)c1C,2.69%,
Cc1ccccc1-c1nccc(NCCN2CCOCC2)n1,,10 µM (active)
